Assay results as given in PubChem BioAssay (NCI).
This is part of a sample that, as a whole, favours compounds with a hit. Of some 83,000 tested, about 20% had one in any assay.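 Single-dose data. Exposure time 48 hours. Values below 10 considered active.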 Unmarked numbers belong to inactive results. Calls of active or inactive are those of the source.

Key:
Assay in all cases: NCI-60 one-dose screen, 48 h (100 = growth as untreated, 0 = no growth, -100 = all killed)
Conditions in all cases: 10 µM unless noted
[1] = test system: SR leukemia
[2] = test system: RPMI-8226 leukemia
[3] = test system: OVCAR-8 ovarian
[4] = test system: OVCAR-5 ovarian
[5] = test system: OVCAR-4 ovarian
[6] = test system: SK-OV-3 ovarian
[7] = test system: IGROV1 ovarian
[8] = test system: OVCAR-3 ovarian
[9] = test system: HS 578T breast
[10] = test system: NCI/ADR-RES ovarian
[11] = test system: T-47D breast
[12] = test system: BT-549 breast
[13] = test system: MDA-MB-435 melanoma
[14] = test system: SW-620 colon
[15] = test system: MCF7 breast
[16] = test system: HCT-116 colon
[17] = test system: HCC-2998 colon
[18] = test system: KM12 colon

Compound `N#Cc1c(-c2cccs2)cc(-c2cnccn2)nc1SCC(=O)Nc1ccc(Br)cc1` has a growth [1] of 79.5%, a growth [2] of 99.5% and a growth [3] of 94.6%. The growth [4] was 86.7%, the growth [5] was 73.8% and the growth [6] was 97.6%. The growth [7] was 64.8%, the growth [8] was 96.3% and the growth [9] was 68.6%. For the same compound, the growth [10] was 85.8%, the growth [11] was 96.2% and the growth [12] was 65.4%. For the same compound, the growth [13] was 74.4%, the growth [14] was 77.3% and the growth [15] was 66.6%. The growth [16] was 69%, the growth [17] was 99.7% and the growth [18] was 97.7%.
For `CCOC(=O)c1c(NC(=O)c2ccccc2C(F)(F)F)sc2c1CCC(=O)C2`, the growth [1] was 24.2%, the growth [2] was -6.12% (active) and the growth [3] was 37.9%. It also gave a growth [4] of 21%, a growth [5] of 16.7% and a growth [6] of 99.7%. The growth [7] was 29%, the growth [8] was 12.4% and the growth [9] was 36.3%. For the same compound, the growth [10] was 10.7%, the growth [11] was 15% and the growth [12] was 11.1%. The growth [13] was 72.6%, the growth [14] was 14.9% and the growth [15] was 78.5%. For the same compound, the growth [16] was 11%, the growth [17] was 65.2% and the growth [18] was 7.7% (active).
For `O=C(CSc1nc2ccccc2c(=O)n1-c1ccc(Cl)cc1)N/N=C/c1ccc(N2CCCCC2)cc1`, the growth [1] was 74.8%, the growth [2] was 100% and the growth [3] was 65.3%. The growth [4] was 76.9%, the growth [5] was 58.6% and the growth [6] was 30.1%. It also gave a growth [7] of 55.5%, a growth [8] of 32.8% and a growth [9] of 37.9%. For the same compound, the growth [10] was 39.9%, the growth [11] was 74.6% and the growth [12] was 104%. It also gave a growth [13] of 86.9%, a growth [14] of 65.9% and a growth [15] of 67.5%. For the same compound, the growth [16] was 36.9%, the growth [17] was 118% and the growth [18] was 96.4%.
With `Cc1cc2nc(C(Cl)Cl)nc(-c3cccs3)n2n1` the growth [1] was 48.3%, the growth [2] was -23.4% (active) and the growth [3] was 35%. The growth [4] was 3.63% (active), the growth [5] was 14.9% and the growth [6] was 14.7%. For the same compound, the growth [7] was 43.2%, the growth [8] was -30.9% (active) and the growth [9] was 3.9% (active). It also gave a growth [10] of 13.7%, a growth [11] of 30.6% and a growth [12] of 74.1%. The growth [13] was 26.3%, the growth [14] was 10.9% and the growth [15] was 12.1%. For the same compound, the growth [16] was 12.2%, the growth [17] was -54.4% (active) and the growth [18] was -26.4% (active).
Work on `O=c1[nH]c2ccccc2cc1CSc1ccccc1Nc1nccc(-c2ccc(Cl)cc2)n1` yielded a growth [1] of 99.2%, a growth [2] of 94.5% and a growth [3] of 96.9%. The growth [4] was 110%, the growth [5] was 86.2% and the growth [6] was 112%. For the same compound, the growth [7] was 89.6%, the growth [8] was 101% and the growth [9] was 88.6%. The growth [10] was 95.1%, the growth [11] was 93.3% and the growth [12] was 119%. The growth [13] was 99.9%, the growth [14] was 101% and the growth [15] was 81.1%. The growth [16] was 100%, the growth [17] was 114% and the growth [18] was 100%.
With `Cc1ccc(NC(=O)CNc2cc(C(N)=O)cc(F)c2C)c(Cl)c1` the growth [1] was 95.2%, the growth [2] was 90.6% and the growth [3] was 99.9%. It also gave a growth [4] of 87.9%, a growth [5] of 75.2% and a growth [6] of 104%. For the same compound, the growth [7] was 70.6%, the growth [8] was 111% and the growth [9] was 92.8%. For the same compound, the growth [10] was 105%, the growth [11] was 104% and the growth [12] was 102%. It also gave a growth [13] of 97.4%, a growth [14] of 96.8% and a growth [15] of 87.2%. It also gave a growth [16] of 96.3%, a growth [17] of 122% and a growth [18] of 99.1%.
In the case of `CN(C)CCNC(=O)c1ccc(-c2nc3ccc4[nH]ncc4c3c3c2CCC3)cc1`, the growth [1] is reported as -1.05% (active), the growth [2] is reported as -15.7% (active) and the growth [3] is reported as 9.58% (active). The growth [4] was 21.4%, the growth [5] was 10.2% and the growth [6] was 0.409% (active). For the same compound, the growth [7] was 1.06% (active), the growth [8] was 2.15% (active) and the growth [9] was -25% (active). The growth [10] was 81.3%, the growth [11] was 32.8% and the growth [12] was -19.5% (active). The growth [13] was 22.2%, the growth [14] was 3.38% (active) and the growth [15] was 1.36% (active). The growth [16] was 2.43% (active), the growth [17] was 2.85% (active) and the growth [18] was 4.08% (active).
`COc1ccc(COc2ccc(/C=C3\C(=O)Nc4ccccc43)cc2OC)cc1` was tested, and the growth [1] was 102%, the growth [2] was 104% and the growth [3] was 101%. The growth [4] was 99.9%, the growth [5] was 99.8% and the growth [6] was 119%. It also gave a growth [7] of 107%, a growth [8] of 115% and a growth [9] of 105%. It also gave a growth [10] of 106%, a growth [11] of 113% and a growth [12] of 92.1%. The growth [13] was 106%, the growth [14] was 99.1% and the growth [15] was 94%. For the same compound, the growth [16] was 108%, the growth [17] was 102% and the growth [18] was 104%.
In the case of `COc1c(N2CC3CCCNC3C2)c(F)cc2c(=O)c(C(=O)N/N=C/c3c[nH]c4ccccc34)cn(C3CC3)c12` (stereo not drawn), the growth [1] is reported as -12.2% (active), the growth [2] is reported as 78.2% and the growth [3] is reported as 99%. For the same compound, the growth [4] was 116%, the growth [5] was 106% and the growth [6] was 130%. The growth [7] was 97.9%, the growth [8] was 103% and the growth [9] was 110%. The growth [10] was 104%, the growth [11] was 116% and the growth [12] was 100%. The growth [13] was 105%, the growth [14] was 90.7% and the growth [15] was 55%. For the same compound, the growth [16] was 56.7%, the growth [17] was 119% and the growth [18] was 98.7%.
In the case of `O=C(Cn1cc(-c2ccccc2)nn1)Nc1nc(-c2ccc(Cl)cc2)cs1`, the growth [1] is reported as 98.6%, the growth [2] is reported as 99.3% and the growth [3] is reported as 101%. For the same compound, the growth [4] was 104%, the growth [5] was 92.7% and the growth [6] was 94.7%. It also gave a growth [7] of 108%, a growth [8] of 123% and a growth [9] of 106%. The growth [10] was 102%, the growth [11] was 95% and the growth [12] was 98.1%. It also gave a growth [13] of 95.7%, a growth [14] of 108% and a growth [15] of 87%. For the same compound, the growth [16] was 108%, the growth [17] was 105% and the growth [18] was 108%.
For `NC(N)=Nc1ccc(Oc2cccc(NC(N)=Nc3ccc(Cl)c(C(F)(F)F)c3)c2)cn1`, the growth [1] was -16.4% (active), the growth [2] was 27.9% and the growth [3] was 53.5%. The growth [4] was 41.8%, the growth [5] was 52.7% and the growth [6] was 48.3%. The growth [7] was -19.7% (active), the growth [8] was 3.55% (active) and the growth [9] was 33.2%. It also gave a growth [10] of 95.4%, a growth [11] of 32.9% and a growth [12] of 60.4%. For the same compound, the growth [13] was 46.4%, the growth [14] was 38.5% and the growth [15] was 20.2%. It also gave a growth [16] of 15.8%, a growth [17] of 62.6% and a growth [18] of 24.7%.
`O=C(NNc1nc2cc(F)ccc2n2c(CN3CCCC3)ccc12)c1cnccn1` was tested, and the growth [1] was 4.32% (active), the growth [2] was 20.6% and the growth [3] was 13.9%. For the same compound, the growth [4] was 33.5%, the growth [5] was 14.1% and the growth [6] was 16.8%. For the same compound, the growth [7] was 13.8%, the growth [8] was 4.58% (active) and the growth [9] was 68.1%. The growth [10] was 0.656% (active), the growth [11] was 15.4% and the growth [12] was 24.1%. For the same compound, the growth [13] was 34.4%, the growth [14] was 22.3% and the growth [15] was 4.57% (active). It also gave a growth [16] of 11.1%, a growth [17] of 35.7% and a growth [18] of 20.3%.
For `Cn1cc(-c2cc(N)n3nc(-c4cn(C)c5ccccc45)cc3n2)c2ccccc21`, the growth [1] was -9.33% (active), the growth [2] was 18.7% and the growth [3] was 85.4%. The growth [4] was 114%, the growth [5] was 95% and the growth [6] was 137%. For the same compound, the growth [7] was 104%, the growth [8] was 101% and the growth [9] was 124%. For the same compound, the growth [10] was 91.3%, the growth [11] was 90% and the growth [12] was 128%. The growth [13] was 0.548% (active), the growth [14] was 85.9% and the growth [15] was 44.8%. It also gave a growth [16] of 62.1%, a growth [17] of 78.5% and a growth [18] of 72.7%.
`C#Cc1nc(/C=C/C(=O)c2nccn2C)cs1` was tested, and the growth [1] was -40.8% (active), the growth [2] was -39.9% (active) and the growth [3] was 27.1%. For the same compound, the growth [4] was -87.4% (active), the growth [5] was 33.7% and the growth [6] was -59.7% (active). For the same compound, the growth [7] was -59.1% (active), the growth [8] was -64.4% (active) and the growth [9] was -6.46% (active). For the same compound, the growth [10] was -26.1% (active), the growth [11] was -23.4% (active) and the growth [12] was -59.1% (active). The growth [13] was 1.27% (active), the growth [14] was -24.9% (active) and the growth [15] was -30% (active). The growth [16] was -48.8% (active), the growth [17] was -83.1% (active) and the growth [18] was -43.5% (active).
For `O=C(c1ccc(Cl)cc1)C1[C@H](c2ccc(Cl)cc2)[C@@H](c2ccccc2)NC12C(=O)Nc1ccccc12` (stereo partly drawn), the growth [1] was 3.54% (active), the growth [2] was 40.1% and the growth [3] was 64%. It also gave a growth [4] of 71%, a growth [5] of 59.7% and a growth [6] of 102%. For the same compound, the growth [7] was 44.9%, the growth [8] was 47.7% and the growth [9] was 67.1%. It also gave a growth [10] of 52.2%, a growth [11] of 40.1% and a growth [12] of 96.1%. For the same compound, the growth [13] was 49.1%, the growth [14] was 54% and the growth [15] was 13.2%. For the same compound, the growth [16] was 26.1%, the growth [17] was 34.5% and the growth [18] was 30.7%.
`O=c1[nH]c(Sc2sc3ccc(Cl)cc3c2CBr)nc(=S)[nH]1` was tested, and the growth [1] was 7.03% (active), the growth [2] was 24.2% and the growth [3] was 41.2%. The growth [4] was 49.3%, the growth [5] was 40.7% and the growth [6] was 18.4%. The growth [7] was 4.63% (active), the growth [8] was 56% and the growth [9] was 19.3%. For the same compound, the growth [10] was 65.3%, the growth [11] was -0.0992% (active) and the growth [12] was 48.5%. For the same compound, the growth [13] was 15.1%, the growth [14] was 40.4% and the growth [15] was 15.2%. It also gave a growth [16] of 38.6%, a growth [17] of 48.5% and a growth [18] of 12.8%.
